In all, about 310,000 compounds went through this assay and about 14,000 (4.5%) showed an effect of 50% or more. Effects have a minus sign here. Many of the other results were omitted from the sample, so strong results are more common in it than they were.
Each compound was assayed against human ether-à-go-go-related gene (hERG) potassium channel (human, UniProt Q12809) (assay: primary screen, population patch clamp on CHO cells stably expressing hERG; higher = less effect of the substance).
Sequence of human ether-à-go-go-related gene (hERG) potassium channel (Q12809 whole entry, looked up): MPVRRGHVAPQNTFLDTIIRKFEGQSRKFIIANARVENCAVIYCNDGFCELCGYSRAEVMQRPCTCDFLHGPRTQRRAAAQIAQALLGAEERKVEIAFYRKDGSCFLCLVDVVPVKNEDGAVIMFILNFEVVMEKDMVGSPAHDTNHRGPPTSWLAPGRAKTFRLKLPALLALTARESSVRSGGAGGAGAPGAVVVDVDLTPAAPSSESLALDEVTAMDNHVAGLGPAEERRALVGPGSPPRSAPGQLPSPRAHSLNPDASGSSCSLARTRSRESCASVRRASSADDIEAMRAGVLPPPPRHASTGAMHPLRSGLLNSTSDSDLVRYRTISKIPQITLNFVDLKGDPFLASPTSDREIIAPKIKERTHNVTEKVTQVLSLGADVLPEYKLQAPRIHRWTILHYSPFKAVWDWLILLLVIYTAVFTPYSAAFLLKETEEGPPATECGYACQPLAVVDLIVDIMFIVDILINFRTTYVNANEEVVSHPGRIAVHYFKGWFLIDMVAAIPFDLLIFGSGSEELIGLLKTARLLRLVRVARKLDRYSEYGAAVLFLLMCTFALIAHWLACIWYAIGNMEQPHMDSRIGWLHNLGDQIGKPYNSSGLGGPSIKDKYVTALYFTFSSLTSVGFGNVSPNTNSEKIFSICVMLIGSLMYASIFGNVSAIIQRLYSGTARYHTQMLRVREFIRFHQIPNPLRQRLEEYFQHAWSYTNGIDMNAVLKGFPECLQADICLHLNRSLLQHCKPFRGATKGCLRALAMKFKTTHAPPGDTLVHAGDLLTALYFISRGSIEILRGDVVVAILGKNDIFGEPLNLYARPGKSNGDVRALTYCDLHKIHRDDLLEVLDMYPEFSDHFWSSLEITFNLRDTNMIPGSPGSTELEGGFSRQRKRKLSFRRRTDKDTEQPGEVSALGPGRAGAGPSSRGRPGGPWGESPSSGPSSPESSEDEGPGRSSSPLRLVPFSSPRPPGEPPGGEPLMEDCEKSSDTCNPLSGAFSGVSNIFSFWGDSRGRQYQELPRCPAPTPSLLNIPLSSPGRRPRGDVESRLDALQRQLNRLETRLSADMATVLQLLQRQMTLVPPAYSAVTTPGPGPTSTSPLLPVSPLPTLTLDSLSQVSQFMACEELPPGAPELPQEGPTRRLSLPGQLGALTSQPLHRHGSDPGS
For `O=C(CN1CCOCC1)Nc1ccc(Cl)cn1`, the “hERG current change (%, negative = inhibition) at 10uM” value was 20.6%. `O=C(NCc1cccc(OC(F)(F)F)c1)C1CCC(=O)N(Cc2cccc(F)c2)C1` (stereo not shown) was tested, and the “hERG current change (%, negative = inhibition) at 10uM” value was -50.1%. With `COc1ccc(C(=O)Nc2ccc(-c3cn4ccsc4n3)cc2)cc1S(=O)(=O)N1CCOCC1` the “hERG current change (%, negative = inhibition) at 10uM” value was -9.6%. `CCN1C(=O)/C(=C/C2=Cc3ccccc3OC2C)SC1=S` (stereo not shown) was tested, and the “hERG current change (%, negative = inhibition) at 10uM” value was 14.7%. With `O/N=C/c1cccc[n+]1CCCCCC[n+]1ccccc1/C=N/O.[Br-]` the “hERG current change (%, negative = inhibition) at 10uM” value was 20.1%. For `NC(=O)c1nn(-c2ccccc2)nc1NC(=O)CSc1nnnn1-c1ccc(Cl)cc1`, the “hERG current change (%, negative = inhibition) at 10uM” value was -53.7%. `CCCCOC(=O)Cn1c2ccc(OC)cc2c2nc3ccccc3nc21` was tested, and the “hERG current change (%, negative = inhibition) at 10uM” value was -6.29%. `Cc1[nH]nc(SCC(=O)N2CCCCCC2)c1[N+](=O)[O-]` was tested, and the “hERG current change (%, negative = inhibition) at 10uM” value was 3.4%. For `Cc1ccc(C(=O)N2CCN(c3ccc(NC(=O)c4cccnc4)cc3)CC2)cc1`, the “hERG current change (%, negative = inhibition) at 10uM” value was -38.8%. For `CCC(C)[C@H]1COCCS(=O)(=O)N1Cc1ccccc1F` (stereo partly shown), the “hERG current change (%, negative = inhibition) at 10uM” value was -18.5%. `c1cnc(Sc2ccc3nnnn3n2)nc1` was tested, and the “hERG current change (%, negative = inhibition) at 10uM” value was -56.4%. In the case of `COc1ccc2cc3cc(C(=O)N4CCN(c5ccccc5)CC4)oc3nc2c1`, the “hERG current change (%, negative = inhibition) at 10uM” value is reported as 13.2%. With `Cc1cc(C)c(C)c(S(=O)(=O)N2CCN(c3ncnc4sc(C)c(C)c34)CC2)c1C` the “hERG current change (%, negative = inhibition) at 10uM” value was 8.21%. In the case of `CCOC(=O)c1c2n(c3c(NCc4ccccc4)ncnc13)CCCC2`, the “hERG current change (%, negative = inhibition) at 10uM” value is reported as -76.3%. In the case of `CCN(CC)c1ccc(N=Cc2c(O)n(-c3ccccc3C)c(=O)[nH]c2=O)cc1`, the “hERG current change (%, negative = inhibition) at 10uM” value is reported as -29.2%. In the case of `O=C(N/N=C1/SCC(=O)N1Cc1ccco1)c1ccccc1F`, the “hERG current change (%, negative = inhibition) at 10uM” value is reported as 20.1%. With `C=CCc1ccc(OCCCN2CCCC(C)C2)c(OC)c1.O=C(O)C(=O)O` (stereo not shown) the “hERG current change (%, negative = inhibition) at 10uM” value was -65.8%. For `S=C(NCc1ccc(Cl)cc1)N1CCN(c2ccccn2)CC1`, the “hERG current change (%, negative = inhibition) at 10uM” value was -23.9%. `CN(Cc1nccn1C)C(=O)C1CCC(=O)N(CCc2ccc(Cl)cc2)C1` (stereo not shown) was tested, and the “hERG current change (%, negative = inhibition) at 10uM” value was -53.8%. `Cc1occc1-c1nnc(SCC(=O)N2CCCCC2)o1` was tested, and the “hERG current change (%, negative = inhibition) at 10uM” value was -8.31%. `COc1ccc(N2CCN(CCCNC(=O)CCCn3c(=O)[nH]c4ccsc4c3=O)CC2)cc1` was tested, and the “hERG current change (%, negative = inhibition) at 10uM” value was -9.7%. With `O=Cc1cc(-c2ccccc2)[nH]c1-c1ccccc1` the “hERG current change (%, negative = inhibition) at 10uM” value was 22.5%. `COc1ccc(S(=O)(=O)N2CCN3CCCC3C2)cc1` (stereo not shown) was tested, and the “hERG current change (%, negative = inhibition) at 10uM” value was 22.7%. For `CC1CCN(CC(O)COc2ccc(C(=O)c3ccccc3)cc2)CC1` (stereo not shown), the “hERG current change (%, negative = inhibition) at 10uM” value was -67.4%. In the case of `O=C(CCC(=O)N1CCN(S(=O)(=O)c2ccccc2)CC1)NC1CCCc2ccccc21` (stereo not shown), the “hERG current change (%, negative = inhibition) at 10uM” value is reported as -13.5%.

From paper PMC4336329 (PLoS ONE, 2015)
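Further: peak tail current of the secondary pulse compared with the same well before compound.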
